The sample as a whole holds a higher share of hits than the screen did.
AmpC no deterg: qHTS Inhibitors of AmpC Beta-Lactamase (assay without detergent); AmpC nitrocefin hydrolysis, absorbance 480 nm, 0.0001% Triton; AID 485341, 2010; Potency, µM (series often up to 57.1 µM), without a hit: at the top dose activity change, negative = inhibition, most hits filed as inhibitors; hit rate 0.52% among 330,000;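 note: potency is the fitted concentration of half-maximal effect; plate controls were no compound for no effect and no enzyme for full effect; nearly all actives have a fitted effect of over 20% in size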
Target sequence (P00811 whole entry, looked up): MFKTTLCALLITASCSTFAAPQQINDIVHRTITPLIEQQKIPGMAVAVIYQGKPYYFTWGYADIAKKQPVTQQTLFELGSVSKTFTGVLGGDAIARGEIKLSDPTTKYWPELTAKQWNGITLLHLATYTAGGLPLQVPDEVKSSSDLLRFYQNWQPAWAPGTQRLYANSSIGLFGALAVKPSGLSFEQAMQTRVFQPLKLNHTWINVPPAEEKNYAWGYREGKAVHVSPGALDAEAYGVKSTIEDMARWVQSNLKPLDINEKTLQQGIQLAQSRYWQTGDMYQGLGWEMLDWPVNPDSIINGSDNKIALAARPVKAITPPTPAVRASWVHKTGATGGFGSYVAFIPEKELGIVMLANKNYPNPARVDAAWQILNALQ
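AmpC (5.3 nM in the dispensed reagent) in 20 mM phosphate pH 7.0 with 0.01% (detergent screen) or 0.0001% Triton X-100 was preincubated with compounds for 15 min at room temperature. Nitrocefin was then added from an 800 uM solution, and hydrolysis was followed at 480 nm.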
AMA1-RON2 inh: qHTS for Inhibitors of AMA1-RON; Towards Development of Antimalarial Drug Lead: Primary Screen | hit rate 0.2% among 360,000 | Plasmodium falciparum AMA1 (3D7) - RON2 peptide interaction | Potency, µM (top dose mostly 58.2 µM), for inactives: at the top dose activity change, negative = inhibition, actives largely listed as inhibitors | AlphaScreen AMA1-biotinylated RON2 peptide binding;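 note: potency is the fitted concentration of half-maximal effect; 0% = vehicle wells and -100% = peptide control; nearly all actives have a fitted effect of over 45% in size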
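AMA1 (3D7) with his tag at 25 nM final met compounds first, then biotinylated RON2 peptide at 25 nM; detection used donor plus acceptor beads, 10 µg/mL apiece, read by AlphaScreen after 30 min at room temperature.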
Cycloheximide cs: Cycloheximide Counterscreen for Small Molecule Inhibitors of Shiga Toxin; cell reporter, cycloheximide protein synthesis inhibition counterscreen; max response, %; hit rate 12% among 300,000; AID 2314, 2010; in the data active = max response mostly above about 13%, no sharp cut-off; inactive = mostly below about 14%; note: read at 38.3 µM for the half of the compounds with a filed dose; 0% is about no effect
SARS PLpro yeast: qHTS of Yeast-based Assay for SARS-CoV PLP | Potency, µM (doses to about 32.9 µM), inactives show at the highest dose activity, positive = growth rescue, most hits filed as activators | hit rate 0.19% among 330,000 | S. cerevisiae expressing SARS-CoV PLpro, growth rescue; calls by dose curve; note: potency is the fitted concentration of half-maximal effect; 0% is about no effect; nearly all actives have a fitted effect of over 55% in size
AmpC inh detg: qHTS Inhibitors of AmpC Beta-Lactamase (assay with detergent); AID 485294, 2010; Potency, µM (highest dose often 114 µM), inactives show at the top dose activity change, negative = inhibition, actives largely listed as inhibitors; AmpC hydrolysis of nitrocefin, absorbance 480 nm, 0.01% Triton; hit rate 0.041% among 370,000;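 note: potency is the fitted concentration of half-maximal effect; 0% = no-compound wells and -100% = no-enzyme wells; nearly all actives have a fitted effect of over 25% in size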
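20 mM phosphate pH 7.0 + 0.01% (detergent screen) or 0.0001% Triton X-100; 5.3 nM AmpC reagent; cpd preinc 15 min RT; nitrocefin (800 uM stock) to start; A480 q20 s × 4 min; Activity was normalised to no-enzyme and no-compound control wells.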
Shiga inhibitor: A qHTS for Small Molecule Inhibitors of Shiga Toxin; Vero cells, Shiga toxin protein synthesis inhibition reporter; AID 2315, 2010; hit rate 9.2% among 290,000; inhibition, % at 38.7 µM; in the data active = inhibition mostly above about 28%, no sharp cut-off; inactive = mostly below about 43%; note: 0% is about no effect
* hit, by the source's call; u = inconclusive; x = no result shown; [ ] = remark or other dose. Unless noted, calls come from the whole dose curve; as a rule, active = well fitted curve in the direction sought with a large enough effect; inconclusive = small, poorly fitted or top-dose-only effect, or another doubt; inactive = no such curve, though single readings can be large; an effect the other way counts as inactive or inconclusive.

SMILES	AmpC no deterg	AMA1-RON2 inh	Cycloheximide cs	SARS PLpro yeast	AmpC inh detg	Shiga inhibitor
CCOC(=O)c1cc(C#N)c(N2CCN(C)CC2)nc1-c1ccccc1	109%	-1%	-3	1%	-4%	-8
O=C(Nc1nc2ccc(F)cc2s1)c1ccc(N2CCCC2=O)cc1	-17%	12%	x	-2%	u	x
O=C(Nc1ccc(Cl)cn1)c1ccc2ccccc2n1	-9%	5%	17	0%	7%	10
CC(=O)Nc1ccc(S(=O)(=O)N[C@@H](C)C(=O)OCC(=O)c2ccc[nH]2)cc1	-9%	0%	x	0%	x	x
CC1CCCCN1C(=O)c1ccccc1OC1CCN(S(C)(=O)=O)CC1 (stereo not given)	23%	8%	-4	1%	2%	3
C/C(=N/Nc1ccccc1[N+](=O)[O-])c1ccc([N+](=O)[O-])cc1	-20%	-3%	-8	-1%	0%	-7
O=C(COC(=O)c1cccs1)NCCC1=CCCCC1	-6%	-2%	14*	26%	6%	15
O=[N+]([O-])c1ccccc1CNCCc1c[nH]c2ccccc12	-24%	u	-1	-5%	-9%	-2
O=C(Nc1ccccc1)c1nccn1Cc1ccc(F)cc1	-41%	11%	28*	-4%	-12%	64*
COC(=O)c1ccccc1NC(=O)c1ccco1	-9%	2%	-1	-2%	-12%	-5
CC(C)c1ccc(NC(=O)COC(=O)CCC(=O)c2cccs2)cc1	-2%	0%	16	-12%	-6%	-3
COCCN(C(=O)c1ccc(NC2CC2)c([N+](=O)[O-])c1)c1c(N)n(CC(C)C)c(=O)[nH]c1=O	8%	2%	x	3%	u	x
Clc1ccc(CN2CCCCCCC2)cc1Cl	-24%	30%	7	7%	-9%	-2
Cc1ccnc(NC(=O)CS(=O)(=O)c2ccccc2)c1	-38%	-3%	13	-1%	1%	89*
CC(=O)c1ccc(Nc2ccc([N+](=O)[O-])c3nonc23)cc1	-21%	-29%	21*	-1%	-9%	x
CCOC(=O)/C(C#N)=C/c1cc2cc(C)c(C)cc2nc1Cl	0%	-8%	3	-2%	-1%	0
CN(C)c1ccc(/C=N/n2c(-c3ccccc3Br)n[nH]c2=S)cc1	-50%	43%	17*	1%	2%	54
CCOC(=O)C1(C)/C(=N/Nc2ccccc2OC)C(=O)C(=O)N1c1ccccc1 (stereo not given)	-8%	u	-4	1%	0%	-3
O=c1cc(CO)oc(C(Nc2ccccn2)c2ccc(F)cc2)c1O (stereo not given)	-20%	-13%	-1	-1%	-8%	-5
COc1nc(N2CCCCCC2)nc(N2CCCCCC2)n1	29%	24%	-3	-9%	-1%	-9
NS(=O)(=O)c1ccc(CCNC(=O)c2ccc3nc(Cc4ccccc4)oc3c2)cc1	x	x	x	x	0%	x
COC(=O)c1ccc(NC(=O)CCNS(=O)(=O)c2cccc3nonc23)cc1	-50%	3%	-1	2%	-12%	-18
CCCCNC(=O)Nc1ccc(C(O)(C(=O)OC)C(F)(F)F)cc1 (stereo not given)	-16%	-1%	1	8%	u	5
CCOC(=O)N1C2=NC(C(=O)OC)=C(C(=O)OC)[C@@H]3N(C)c4ccccc4[C@]23C[C@H]1C(=O)OC	104%	-14%	23*	-4%	-1%	-1
CN(C)c1cc(NC(=O)CNC(C)(C)C)c2ccccc2n1	-12%	u	-1	1%	-1%	-13
SMILES	AmpC no deterg	AMA1-RON2 inh	Cycloheximide cs	SARS PLpro yeast	AmpC inh detg	Shiga inhibitor
CCOCCCNC(=O)c1ccccc1OC1CCN(S(C)(=O)=O)CC1	-8%	-3%	12*	14%	-2%	13
CN(C)c1ccc(N=Nc2ccccc2C(=O)OCC(=O)N(C)c2ccccc2)cc1	8%	14µM*	34*	-16%	-12%	64
COc1ccccc1OCC#CCN1CCCCCC1	1%[2.29 µM]	u	-1	-1%	-4%	16
Cn1c(=S)n(/N=C/c2cccs2)c2ccccc21	-25%	-25%	25*	0%	-7%	46*
N#Cc1c(N)nc(SCc2ccccc2)c(C#N)c1-c1ccco1	-13%	17%	15*	3%	u	6
O=C(NC(=O)c1ccccc1F)OCc1ccc(Cl)cc1Cl	-35%	5%	26*	-2%	3%	69*
COc1cc(OC)cc(N(C(=O)c2ccco2)C(C(=O)NC2CCCC2)c2ccc(N(C)C)cc2)c1 (stereo not given)	38%	-4%	1	2%	u	-11
O=C(NCCNC(=O)Nc1ccc(Cl)cc1)Nc1ccc(Cl)cc1	x	16%	x	x	x	x
CCN1CCN(c2ccc(N)cc2C)CC1	-12%	-17%	1	1%	u	-6
O=C(Nc1ccccc1C(=O)OCC(=O)c1c[nH]c2ccccc12)c1ccco1	6%	9%	57*	3%	-4%	82*
COc1cc(/C=N/NC(=O)NC23CC4CC(CC(C4)C2)C3)ccc1O	-36%	8%	8	-5%	2%	37*
COc1ccc(C(=O)/C=C2/C(=O)Nc3ccccc32)cc1	-28%	-6%	21*	-11%	-5%	58*
Cc1ncsc1CCOC(=O)c1ccccc1	-48%	-3%	38*	-2%	-5%	58*
Oc1cccnc1CN1CCCCC1	x	16%	x	x	x	x
O=C(N/N=C/c1ccccc1O)NC12CC3CC(CC(C3)C1)C2	-30%	67%	46*	-3%	-5%	139*
CCn1nnnc1SCC(=O)Nc1ccc2c(c1)OCCO2	-21%	15%	44*	u	4%	64*
CCOc1ccc(NC(=S)N(Cc2ccc(N(C)C)cc2)Cc2ccco2)cc1	6%	u	16*	-8%	2%	30*
O=C(COC(=O)c1ccc(F)cc1F)NCCC1=CCCCC1	-12%	-5%[11.6 µM]	x	-1%	-15%	x
N#Cc1c(-c2ccccc2)cc(-c2ccco2)c(C#N)c1N	14µM*	x	21	4%	-5%	27
COc1cccc(-n2ccnc2SCC(=O)Nc2c(C)cc(C)cc2C)c1	x	x	x	x	1%	x
O=C(Nc1ccc2c(c1)CCC2)Nc1ccc(F)cc1F	-35%	-2%	67*	-2%	2%	74*
CCCS(=O)(=O)NC(=O)C1(C)CCN(C(=O)c2cc(-c3cccs3)oc2C)C1 (stereo not given)	x	1%	x	x	x	x
C/C(=N\Nc1ccc([N+](=O)[O-])cc1)c1cccc(N)c1	-31%	-5%	39*	-18%	u	123*

Screening results: PubChem BioAssay, National Center for Advancing Translational Sciences (NCATS)
